mHTT CaM bind: mutant huntingtin-calmodulin interaction inhibitors – biochemical, AlphaScreen, primary screen; AlphaScreen His-mHTT/GST-CaM binding, luminescence; 190,000 compounds, 3.6% hits; inhibition, % at 15 µM; AID 1671202, 2021
Pf apPOL block: Pf-apPOL inhibitors, biochemical, fluorescence; 210,000 compounds, 0.25% hits; inhibition, % at 10 µM; Recombinant Pf-apPOL, molecular beacon fluorescence, 1.5 h
Numbers stand for hits. Shown are actives, neighbours in structure and some others; about 3.6% of the full set was active somewhere. Rule as the data show it: active = inhibition above about 50%; inactive = the rest.

For Cc1ccc(NC(=O)Cc2nnc(-c3ccc4ncccc4c3)o2)cc1 the results were mHTT CaM bind inactive and Pf apPOL block inactive.
For CCC(=O)NC(c1ccc(OC)cc1)c1ccc2cccnc2c1O (stereo unspecified) the results were mHTT CaM bind 100 and Pf apPOL block inactive.
Screening CCOc1cccc2nnc(NC(=O)c3cccc(C(F)(F)F)c3)n12 returned mHTT CaM bind inactive and Pf apPOL block inactive.
Screening CCN(CC)c1ccc(C=NC(c2ccccc2)c2ccccc2)cc1 returned Pf apPOL block inactive.
Screening COc1ccccc1C1CC(c2ccccc2F)=NN1C(=O)CN1CCCCC1 (stereo unspecified) returned mHTT CaM bind inactive and Pf apPOL block inactive.
For Cc1cccc(-c2cc3n(n2)CCCN(C(=O)COc2ccc(Cl)cc2)C3)c1 the results were mHTT CaM bind 83.3 and Pf apPOL block inactive.
For FC(F)(F)c1ccc(/C=N/n2cnnc2)cc1 the results were mHTT CaM bind inactive.
Screening O=C(NCCCN1CCCC1)c1cc2cn(C3CC3)cc2s1 returned mHTT CaM bind 99 and Pf apPOL block 108.
CC(C)(C)n1cnc2cc(NCc3ccc(Br)cc3)ccc21 was read as mHTT CaM bind 61 and Pf apPOL block inactive.
For O=C(O)COCC(=O)Nc1ccccn1 the results were Pf apPOL block inactive.
Screening Cc1cccc(CN2C(=O)CCc3c(C)nc(C)nc32)c1 returned mHTT CaM bind inactive and Pf apPOL block 51.
`COC(=O)Nc1ccc(S(=O)(=O)N2CCC(C(=O)Nc3cccc(OC)c3)CC2)cc1` gave mHTT CaM bind inactive and Pf apPOL block inactive.
COc1cc(C(=O)Nc2nc(-c3ccccn3)cs2)cc(OC)c1OC was read as mHTT CaM bind 100 and Pf apPOL block inactive.
For Cc1cnc(-n2nnc(C(=O)N3CCN(C(=O)c4ccco4)CC3)c2C)s1 the results were mHTT CaM bind inactive and Pf apPOL block inactive.
Screening COc1ccc(-n2c(=O)c3c4c(sc3n3cnnc23)CCCC4)cc1 returned mHTT CaM bind inactive and Pf apPOL block inactive.
COc1ccc(-c2n[nH]c(C)c2Oc2ccccc2)c(O)c1 was read as mHTT CaM bind inactive and Pf apPOL block inactive.
For O=C(C1CCC1)N1CCCC(c2ccnc(Nc3ccccc3)n2)C1 (stereo unspecified) the results were mHTT CaM bind inactive and Pf apPOL block inactive.
COc1ccc(C=C2Oc3c(ccc4c3CN(Cc3ccncc3)CO4)C2=O)cc1 was read as mHTT CaM bind 58 and Pf apPOL block inactive.
`Cc1ccc(NC2=CC(=NS(=O)(=O)c3cccs3)c3ccccc3C2=O)c(C)c1` gave mHTT CaM bind 90.0 and Pf apPOL block inactive.
For COc1ccccc1NC(=O)CC1COc2ccccc2NC1=O (stereo unspecified) the results were mHTT CaM bind inactive and Pf apPOL block inactive.
O=C(CN1C(=O)/C(=C/c2ccc(Cl)cc2)Sc2ccccc21)NCc1ccccn1 was read as mHTT CaM bind 54 and Pf apPOL block inactive.
`CCCn1c(C(=O)N2CCN(C(C)=O)CC2)cc2sc(Br)cc21` gave mHTT CaM bind 54 and Pf apPOL block inactive.
Screening Cc1nc(C)c(C(=O)OCc2cc(-c3ccc4c(c3)OCCO4)on2)s1 returned mHTT CaM bind inactive and Pf apPOL block inactive.
Screening CCOC(=O)N1CCc2nc(NC(=O)c3sc4ccccc4c3Cl)sc2C1 returned mHTT CaM bind 53 and Pf apPOL block inactive.
Screening COCCNC(=O)c1nn(-c2ccccc2OC)c(=O)c2ccccc12 returned mHTT CaM bind inactive and Pf apPOL block inactive.
C=C(C)Cn1c(C(=O)NCC2CCCO2)cc2sc(C)cc21 (stereo unspecified) was read as mHTT CaM bind inactive and Pf apPOL block inactive.
COc1cccc(CCC(=O)N2CCCC2c2nc(-c3cccc(C)c3)no2)c1 (stereo unspecified) was read as mHTT CaM bind inactive and Pf apPOL block inactive.
For CCc1onc(C)c1C1CCCN1Cc1ccc(SC)cc1 (stereo unspecified) the results were mHTT CaM bind inactive and Pf apPOL block inactive.
Screening COc1cc(OC)cc(C(=O)N2CCc3cn(C)c4cccc(c34)C2)c1 returned mHTT CaM bind 55 and Pf apPOL block inactive.
Screening O=C(c1ccc(N2CCC3(CC2)OCCO3)c([N+](=O)[O-])c1)N1CCOCC1 returned mHTT CaM bind inactive and Pf apPOL block inactive.
`CCc1ccccc1NC(=O)C1c2cc(OC)c(OC)cc2C(=O)N2CCc3ccccc3C12` (stereo unspecified) gave mHTT CaM bind 63 and Pf apPOL block inactive.
Screening CCn1cc(NC(=O)NCCc2c[nH]c3ccccc23)c2ccccc21 returned mHTT CaM bind 72.2 and Pf apPOL block inactive.
CCCN1C(=O)Cc2ccccc2C1C(=O)NCc1ccccc1Br (stereo unspecified) was read as mHTT CaM bind inactive and Pf apPOL block inactive.
Screening CNc1ccc([N+](=O)[O-])cc1-n1cc2c(c1-c1ccc(OC)cc1)c(=O)n(C)c(=O)n2C returned mHTT CaM bind inactive and Pf apPOL block inactive.
For CC(C)C1C(=O)N(Cc2cn(CCC3OCCCO3)nn2)CCS(=O)(=O)N1Cc1ccc(-c2ccc(Cl)c(Cl)c2)cc1 (stereo unspecified) the results were mHTT CaM bind 73.6 and Pf apPOL block inactive.
`O=C(Nc1ccc(Br)cc1)c1ccc(F)c(S(=O)(=O)NC2CCCC2)c1` gave mHTT CaM bind inactive and Pf apPOL block inactive.
Screening CC1CCN(C(=O)C2c3ccccc3CCN2CC(=O)Nc2cc(F)ccc2F)CC1 (stereo unspecified) returned mHTT CaM bind inactive and Pf apPOL block inactive.
For COc1ccc(NC2=C(N(C)C)C(=O)c3ccccc3C2=O)cc1 the results were mHTT CaM bind 62.6 and Pf apPOL block inactive.
`COc1ccccc1C(=O)N1CCN(C(=O)C(c2ccccc2)c2ccccc2)CC1` gave mHTT CaM bind inactive and Pf apPOL block inactive.
Screening CCCCC1(C)OC(=O)C(=Cc2ccc(N(CC)CC)cc2)C(=O)O1 (stereo unspecified) returned mHTT CaM bind inactive and Pf apPOL block inactive.
Screening COCCC1CCN(C(=O)c2ccc(OC)cc2C)CC1 returned mHTT CaM bind inactive and Pf apPOL block inactive.
CC(C)(Oc1ccc(Cl)cc1)C(=O)NCCS(=O)(=O)N1CCc2ccccc2C1 was read as mHTT CaM bind inactive and Pf apPOL block inactive.
Screening CC(Sc1cn(CCNC(=O)c2cccs2)c2ccccc12)c1ccccc1 (stereo unspecified) returned mHTT CaM bind inactive and Pf apPOL block inactive.
Screening CCOC(=O)C(=O)N1CCC(Cc2ccc3c(c2)OCO3)CC1 returned mHTT CaM bind inactive and Pf apPOL block inactive.
For O=C(c1ccccc1)N1CCN(Cc2ccccc2[N+](=O)[O-])CC1 the results were mHTT CaM bind inactive and Pf apPOL block inactive.
For Cc1cccc(CN2CCCC(C(=O)N3CCCCCC3)C2)c1 (stereo unspecified) the results were mHTT CaM bind inactive and Pf apPOL block inactive.
Cc1cc(C)n2nc(SCc3c(F)cccc3Cl)nc2n1 was read as mHTT CaM bind inactive and Pf apPOL block inactive.
Screening Cc1ccc(-c2cc([C@H]3[C@@H]4C=CCC[C@@]4(C)C(=O)N3Cc3ccccc3)ccc2F)cc1 returned mHTT CaM bind inactive and Pf apPOL block inactive.
`CCC1=NN(C(=O)c2ccc(Cl)cc2)C(O)(C(F)(F)F)C1` (stereo unspecified) gave mHTT CaM bind inactive and Pf apPOL block 94.3.
For COc1ccc(-c2noc(C(C)Oc3ccc(Cl)cc3Cl)n2)cc1OC (stereo unspecified) the results were mHTT CaM bind inactive and Pf apPOL block inactive.
For Cc1cc(S(=O)(=O)NCC2CCCO2)cc([N+](=O)[O-])c1C (stereo unspecified) the results were mHTT CaM bind inactive and Pf apPOL block inactive.
Screening CCc1nc(C2CCCN(C(=O)Cc3c[nH]c4ccccc34)C2)n[nH]1 (stereo unspecified) returned mHTT CaM bind 61 and Pf apPOL block inactive.

Source: PubChem (University of Kansas High Throughput Screening Laboratory)
